High-throughput results as filed in PubChem.
SMN2 splice up – increases expression of the SMN2 splice variant. Potency, µM (titrated, usually from 46.1 µM), usual class: activators. AID 1458. 2.8% of 210,000 active. HEK293 SMN2-luciferase splicing reporter, luminescence, 30-36 h; also: nearly all actives have a fitted effect of over 55% in size
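HEK293 cells carry an SMN2 […]–luciferase reporter in which exon 7 inclusion puts luciferase in frame. Cells were plated 10-12 h before compound addition, then incubated 30-36 h at 37C. ONE-Glo luminescence was read; sodium butyrate at 4.5 mM final served as control.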
Luc counter – blocks Kinase-Glo luciferase, a counter-screen artifact; Potency, µM (titrated, usually from 38.3 µM), usual class: inhibitors; 0.28% of 200,000 active; Q27757; Kinase-Glo luciferase, ATP luminescence, 8 min; also: nearly all actives have a fitted effect of over 60% in size
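Compound is pinned into ATP-containing buffer (10 uM ATP, imidazole pH 7.2, 7 mM MgCl2). Kinase-Glo luciferase reagent is then added. Light output is recorded following an 8-min room-temperature incubation.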
FLuc modulator – counter-screen for miR-21 project: firefly luciferase inhibitors or activators; AID 588342; Potency, µM (titrated, usually from 57.5 µM), actives largely listed as inhibitors; 6.9% of 360,000 active; purified FLuc, Km substrates, luminescence inhibition; P08659; also: nearly all actives have a fitted effect of over 55% in size
Target sequence (P08659 whole entry, looked up): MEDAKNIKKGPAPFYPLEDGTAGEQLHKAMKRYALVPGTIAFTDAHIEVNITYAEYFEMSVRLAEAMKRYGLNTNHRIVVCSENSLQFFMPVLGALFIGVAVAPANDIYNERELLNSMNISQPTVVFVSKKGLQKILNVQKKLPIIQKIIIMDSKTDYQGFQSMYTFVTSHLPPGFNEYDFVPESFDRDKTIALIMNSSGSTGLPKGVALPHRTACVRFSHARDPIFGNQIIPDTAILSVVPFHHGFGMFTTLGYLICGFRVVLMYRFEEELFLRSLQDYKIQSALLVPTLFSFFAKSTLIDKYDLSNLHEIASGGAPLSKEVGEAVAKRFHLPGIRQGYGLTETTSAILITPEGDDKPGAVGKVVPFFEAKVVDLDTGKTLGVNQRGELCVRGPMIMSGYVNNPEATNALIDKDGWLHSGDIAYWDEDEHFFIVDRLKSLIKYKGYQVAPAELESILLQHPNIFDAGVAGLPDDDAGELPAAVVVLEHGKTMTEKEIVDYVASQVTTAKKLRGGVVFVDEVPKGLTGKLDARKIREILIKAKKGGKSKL
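Biochemical qHTS of compounds, final roughly 60 µM downward over six points, against 10 nM purified firefly luciferase using Km concentrations of substrates (10 uM D-luciferin, 10 uM ATP) in Tris acetate pH 7.5 buffer; luminescence output.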
Rab9 promoter act – activators of Rab9 promoter; Potency, µM (doses to about 9.22 µM), hits mostly activators; AID 485297; Huh7 Rab9 promoter-luciferase reporter, luminescence, 24 h; 2.8% of 320,000 active; also: nearly all actives have a fitted effect of over 60% in size
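Stable Rab9-luc Huh7, 1500 cells/well, 2 h settle; cmpd in DMSO, 24 h, 37 °C/5% CO2; luciferase reagent 10 min RT; luminescence.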
NPC1 prom act – activators of NPC1 promoter. Huh7 NPC1 promoter luciferase reporter, 24 h. Potency, µM (highest dose often 9.22 µM), hits mostly activators. 2.4% of 320,000 active; also: nearly all actives have a fitted effect of over 60% in size
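NPC1 promoter–luciferase Huh7 cells; 24 h compound; luminescence.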
ELG1 genotox – genotoxicity induction in ELG1-luciferase HEK293T cells; HEK293T ELG1-luciferase reporter, luminescence, 16 h; Potency, µM (titrated, usually from 46 µM), actives largely listed as activators; 1.3% of 330,000 active; AID 504466; also: nearly all actives have a fitted effect of over 60% in size
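Step 1: seed 2,000 HEK293T ELG1-luciferase cells per well. Step 2: add compound or DMSO, incubate 16 hr at 37 °C. Step 3: ONE-Glo, 30 min at room temperature, read luminescence.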
A number is an active result; 0 = inactive; ? = inconclusive; - = no result given; ! = not confirmed by another sample; [ ] = remark or other dose. This is a sample that favours compounds with a hit; in the whole collection about 7.3% have one here. Calls follow the shape of the dose curve; as a rule, active = well fitted curve in the direction sought with a large enough effect; inconclusive = small, poorly fitted or top-dose-only effect, or another doubt; inactive = no such curve, though single readings can be large; an effect the other way counts as inactive or inconclusive.

SMILES	SMN2 splice up	Luc counter	FLuc modulator	Rab9 promoter act	NPC1 prom act	ELG1 genotox
CN1C(=O)C(=Cc2ccc(N3CCOCC3)c([N+](=O)[O-])c2)C(=O)N(C)C1=O	0	0	?	0	0	0
CC(C)CNCCc1ccccn1	0[9.22 µM]	0[7.66 µM]	-	-	-	-
Cc1ccc(-c2nc(N3CCOCC3)s[n+]2-c2ccccc2)cc1	0	0	9.5µM	0	0	?
COc1cc(/C=C/C(=O)c2c(O)n(CCc3ccccc3)c(=O)[nH]c2=O)ccc1O	0	0	6.7µM	0	0	0
O=C(O)C[SH+]CC(=O)O.O=C(O)C[SH+]CC(=O)O.[Cu]	0[9.22 µM]	0[7.66 µM]	-	-	-	-
O=C1NC(=O)N(c2ccc3c(c2)OCO3)C(=O)/C1=C\c1ccsc1	-	-	24µM	0	0	0
C=CCn1c(O)c(C(C)=Nc2cc(OC)ccc2OC)c(=O)[nH]c1=O	0	0	0	0	0	23µM
CCN(CC)c1ccc(/C=C/[N+](=O)[O-])cc1	0	0	19µM	0	0	?
ClCBr	0	-	-	-	-	-
Oc1cc2c(cc1O)[C@H]1c3ccccc3CN[C@H]1CC2	0	0	-	-	-	-
CN(C)C(=O)Cl	0	-	-	-	-	-
CCN(CC)c1ccc(C=C2C(=O)N(C)C(=S)N(C)C2=O)o1	?	0	?	?	0	?
O=C(COC(=O)c1cccc(NC(=O)c2ccc(Br)cc2)c1)c1ccc(Br)cc1	0	-	4.3µM	-	-	-
Cc1ccnc(SCc2nc3ccccc3s2)n1	11µM	0	6.7µM	3.5µM	?	9.2µM
Brc1ccc(-c2csc(N3CCCCC3)n2)cc1	-	-	9.53µM	0	0	-
CC(C)(C)c1csc(NC(=O)Nc2ccccc2)n1	7.9µM	0	3.4µM	1.8µM	4µM	0
O=c1nc(/C=C/c2ccc(Cl)cc2Cl)cc(C(F)(F)F)[nH]1	-	-	11µM	0	0	0
O=C1NC(=O)N(c2ccc3c(c2)OCO3)C(=O)/C1=C\c1ccc(-c2ccccc2C(=O)O)o1	-	-	15µM	0	0	0
CCCSc1ccc2nc(NC(=O)OC)[nH]c2c1	?	0	3µM	0	0	0
Cc1nn(C(C)(C)C)c(C)c1/C=N/OC(=O)Nc1ccc(Cl)cc1	-	-	0.095µM	0	0	0
CC(C)[C@@H](Br)C(=O)NCC(=O)O	0[9.22 µM]	0[7.66 µM]	-	-	-	-
CN(C)C(=O)Oc1ccc(-c2nnco2)cc1	0	0	0	0	0	0
Clc1cccc(SC2CCNCC2)n1	0	0	-	-	-	-
COc1ccc(N2C(=O)CS(=O)C(c3ccccc3)C2=O)cc1 (centres undefined)	0	0	24µM	0	0	0
Cc1c(OCC(F)(F)F)ccnc1CS(=O)c1nc2ccccc2[nH]1 (centres undefined)	0	0	13.5µM!	3.98µM	2.82µM	0
SMILES	SMN2 splice up	Luc counter	FLuc modulator	Rab9 promoter act	NPC1 prom act	ELG1 genotox
O=C1/C(=C\c2ccccc2)C[C@@]2(O)[C@H]3Cc4ccc(O)c5c4[C@@]2(CCN3CC2CC2)[C@H]1O5	0	-	-	-	-	-
CN(C(=O)Oc1ccc(F)cc1)c1ccccc1	-	-	0	0	0	0
C/C(=C\C(=O)c1ccc(Br)cc1)NCc1ccccc1	0	0	24µM	0	0	?
CN(C)C(CNC(=O)Cc1ccc(Br)cc1)c1ccccc1 (centres undefined)	-	-	0	0	0	0
CC(=O)C1=NOC(CNc2ncc(C(F)(F)F)cc2Cl)C1 (centres undefined)	0	0	27µM	?	0	?
O=C(Cl)c1ccccc1F	0	-	-	-	-	-
CC1=C(O)C(=O)C=C2C1=CC=C1[C@]2(C)CC[C@@]2(C)C3C[C@](C)(C(=O)O)CC[C@@]3(C)CC[C@@]12C (some centres undefined)	0	0	-	-	-	-
Cn1nc(OC(=O)Nc2ccccc2)cc1C(F)(F)F	0	0	17µM	0	?	0
Cc1nn(-c2ccccc2)c(Cl)c1/C=N\NC(=O)c1cnccn1	?	0	6.01µM	0	0	0
CCN(CC)S(=O)(=O)c1ccc(NN=C(C#N)C#N)cc1	-	0	?	0	0	0
Nc1ccccc1C(=O)OCCc1ccccc1	14µM	-	1.9µM	0.79µM	1.1µM	?
CC(C)c1ccc(C(O)(C(=O)O)c2ccc(C(C)C)cc2)cc1	0[9.22 µM]	0[7.66 µM]	-	-	-	-
CN[C@H](Cc1ccccc1)c1cccc(OC)c1O	0[9.22 µM]	0[7.66 µM]	-	-	-	-
COc1ccc2nc(N3CCN(C(=O)CS(=O)(=O)c4ccc(C)cc4)CC3)sc2c1	-	-	4.78µM	-	-	-
NNCc1cccc(O)c1	0	0	2.7µM	0	0	0
On1ccccc1=S	-	-	8.5µM	0	0	0
CN(C)c1ccc(N(C)C)cc1	0	-	-	-	-	-
C1=C(c2c[nH]c3ccccc23)CCN(Cc2ccccc2)C1	-	-	0	0	0	0
N#CCCCC[N+]12CN3CN(CN(C3)C1)C2	0[9.22 µM]	0[7.66 µM]	-	-	-	-
Cc1cccc(N=Cc2c(O)n(C)c(=O)n(C)c2=O)c1	-	-	0	0	0	0
COc1cccc(N2C(=O)/C(=C/c3ccc(C)o3)C(=O)NC2=S)c1	-	-	15.1µM	0	0	0
Cc1ccc(-c2nn3c(C)nnc3c3ccccc23)cc1S(=O)(=O)NCCO	?	0	0	0	0	?
C=CCn1c(O)c(C(C)=Nc2ccc(N(C)C)cc2)c(=O)[nH]c1=O	?	0	0	0	0	?
CN(C)C(=O)Oc1ccc(-c2cn3cc(Cl)ccc3n2)cc1	8.9µM	14µM	0.95µM	0.4µM	0.71µM	?
N#CSCSC#N	0	-	-	-	-	-
SMILES	SMN2 splice up	Luc counter	FLuc modulator	Rab9 promoter act	NPC1 prom act	ELG1 genotox
CSc1ccc(C(c2c(O)c3ccccc3oc2=O)c2c(C)n(C)n(-c3ccccc3)c2=O)cc1 (centres undefined)	0	0	?	0	0	0
Clc1nc(Cl)nc(Nc2ccccc2Cl)n1	0	-	-	-	-	-
NS(=O)(=O)c1ccc(NC(=O)Nc2ccccc2)cc1	-	-	?	0	0	0
Cc1ccc(-c2cc(NC(=O)c3ccccc3)on2)cc1	-	-	2.39µM	2.24µM	?	?
Nc1nc(N)c(N=Nc2ccc([As](=O)(O)O)c(O)c2)c(N)n1	0[9.22 µM]	0[7.66 µM]	-	-	-	-
Cc1ccc(Cn2cccc(C(=O)Nc3nc4ccc(C)cc4s3)c2=O)cc1	-	-	0	-	-	-
Cc1cc(C(=O)CS(=O)(=O)c2ccc(F)cc2)cc(C)c1OC(=O)N(C)C	0	?	10.7µM	2.82µM	3.98µM	?
COc1ccccc1/C=C1\C(=O)NC(=S)N(c2ccccc2)C1=O	-	-	0	0	0	0
CCOC(=O)CNC(=O)CNC(=O)c1nn(-c2ccc(OC)c(Cl)c2)c(=O)c2ccccc12	0	0	0	0	0	0
CCOc1ccc2nc(NC(=O)c3cccn(Cc4ccccc4C)c3=O)sc2c1	-	-	15µM	-	-	-
Cc1ccc(CSc2ncccc2C(=O)O)cc1	?	0	17µM	0	0	?
CCN(CC)c1ccc(N=Cc2c(O)n(-c3ccccc3C)c(=O)[nH]c2=O)cc1	0	0	?	0	0	0
Nc1nc(SCc2ccc(Cl)cc2Cl)n[nH]1	?	0	?	0	0	21µM
